Experimental data: ChEMBL document CHEMBL3988442, “University of Dundee, Small-Polar-MMV Screening Library” (2021)
Screen size: about 53,000 compounds; about 900 (1.7%) showed an effect of 50% or more. For the sample, strong results were picked, then their nearest neighbours and some compounds at random.

Test system: Mycobacterium tuberculosis
Assay: Cornell - Phenotypic assay to identify agents that inhibit growth of Mycobacterium tuberculosis
Format: functional
Design: scale not given: direction of the effect not stated beside the values
Conditions: 10 mM as filed; unlikely as a test dose

| Compound | Percent Effect [%] |
| --- | --- |
| Cc1ccc(-n2cnnn2)cc1NCC(=O)Nc1cc(F)ccc1F | 11.17 |
| COc1cc(CNCc2c(C)nn(CC(C)C)c2N(C)C)ccn1 | -17.24 |
| CC(=O)N1CCN(c2nc3c(cnn3C(C)(C)C)c(=O)[nH]2)CC1 | 26.42 |
| CCc1cccc2c(CC(=O)N(C)CCN(C)C)c(C)[nH]c12.O=C(O)CC(O)(CC(=O)O)C(=O)O | 51.84 |
| CCc1ccc(S(=O)(=O)Nc2cc(OC)c(OC)cc2C(=O)O)s1 | 16.65 |
| COCCNC(=O)c1cccnc1Sc1cc(OC)ccc1OC | -23.48 |
| COC(=O)N1CCN2C[C@H](CO)[C@@H](c3ccccc3)[C@H]2C1 | 9.303 |
| c1ccc(-c2cc(CN3C[C@@H]4CC[C@H](C3)N(CC3CC3)C4)on2)cc1 | 34.91 |
| COCC1CN(Cc2ccc(OC)cc2)Cc2nn(C)cc21.O=C(O)C(F)(F)F (stereo not drawn) | 102.7 |
| CSCC[C@@H](CO)Nc1nc(-c2ccccn2)nc2c1c(C)nn2C | 2.174 |
| Cc1cc(NC(=O)NCC(C)N2CCc3ccccc32)no1 (stereo not drawn) | 26.44 |
| CCC(CO)NCc1ccc(-c2ccc(Br)cc2)o1.Cl (stereo not drawn) | 52.02 |
| CNc1cc(C)nc(-c2cc(NC3CCNCC3)nc3[nH]ccc23)n1 | 12.28 |
| COc1c(C)cnc(CN2CCCC2c2noc(C)n2)c1C (stereo not drawn) | -16.92 |
| CN(C)Cc1cnc(C2CN(C(=O)c3ccccc3Cl)CCO2)[nH]1 (stereo not drawn) | -0.6177 |
| CC(C)NC(=O)[C@@]12CCO[C@@H]1CCN(Cc1ccc3c(c1)OCO3)C2.O=C(O)C(F)(F)F | -5.39 |
| CC(C)N(C(=O)Cn1c(-c2ccco2)cc2cccnc21)C(C)C.Cl | 99.58 |
| O=C(O)C(F)(F)F.O=C(c1ncccn1)N1C[C@H]2CCC[C@@]2(COc2ccccn2)C1 | -0.9925 |
| CNS(=O)(=O)c1cccc(S(=O)(=O)Nc2ncc(C)s2)c1 | 51.19 |
| COc1c(Br)cccc1CCNC(=O)c1ccon1 | 37.39 |
| Cc1nn(C)cc1-c1cc(C(=O)NCC(C)(C)c2ccccc2F)n[nH]1 | -16.11 |
| COc1cccc(C(=O)Nc2n[nH]c(C3CCCO3)n2)c1 (stereo not drawn) | 12.47 |
| COc1ncc(-c2c(C#N)c(N)nc3c2CCc2[nH]ccc2-3)cn1 | 19.25 |
| COc1ccc(S(=O)(=O)Nc2cnc(N(C)C)nc2)cc1 | -14.34 |
| Cc1cc(CN(C)C(=O)C2CC(=O)N(Cc3cccnc3)C2)on1 (stereo not drawn) | 14.11 |
| Cc1cccc(-c2ccc(C(=O)N3CCN(C(C)C)CC3)c(=O)[nH]2)c1 | 26.41 |

| Compound | Percent Effect [%] |
| --- | --- |
| CCc1c(C(=O)Nc2ccc(F)c(C(=O)NC)c2)cnn1CC(C)C | 23.68 |
| Cc1ccc([C@]2(O)CC[C@H]3CN(Cc4cccc(F)c4F)C[C@H]32)nc1.O=C(O)CC(O)(CC(=O)O)C(=O)O | -20.35 |
| CC(C)c1nn(C)c(N(C)C)c1CNCC(O)c1ccccc1F (stereo not drawn) | 40.49 |
| CS(=O)(=O)N1CCN(c2ccnc(N3CCCC3)n2)CC1 | 7.415 |
| CCOc1ccc(Br)cc1-c1cc(N)[nH]n1.Cl | -17.72 |
| CCN(C(=O)c1nc2c(s1)CCCN2c1ccc(C)nn1)C(C)C | 10.96 |
| c1ccc(COC2CCN(c3cncc(-n4cccn4)n3)CC2)cc1 | 60.34 |
| FC1(F)CCN(Cc2cccnc2)CC12CCN(c1ccccc1)C2.O=C(O)C(F)(F)F.O=C(O)C(F)(F)F.O=C(O)C(F)(F)F (stereo not drawn) | 59.15 |
| COc1ncc(-c2cc(NCCN(C)C)nc3[nH]ccc23)c(OC)n1 | -22.77 |
| Cc1ccc([C@]2(O)CC[C@H]3CN(Cc4ccccc4F)C[C@H]32)nc1.O=C(O)CC(O)(CC(=O)O)C(=O)O | 8.735 |
| Cl.Cl.O=C(CN1CCN(CC(O)C2CC2)CC1)NCc1ccc(F)cc1 (stereo not drawn) | 12.18 |
| CCOCc1cccc(NC(=O)C2COCCO2)c1 (stereo not drawn) | -0.8336 |
| CN(C)[C@H]1CCN(c2nc(C(C)(C)C)nc3c2cnn3C)C1 | 15.83 |
| Cc1noc(C)c1CN1CCC(c2nnc(Cn3cccn3)n2C)CC1 | 16.69 |
| Cc1nnc(N2CC[C@@H](OCC3CC3)[C@@H](Cc3ccccc3)C2)s1.O=C(O)C(F)(F)F | 81.09 |
| Cc1cc(-c2ccnn2C)nc(C2CCN(S(C)(=O)=O)CC2)n1 | 31.8 |
| Cn1ncc2c1NC(=O)CC2c1cc(Cl)ccc1F (stereo not drawn) | 13.85 |
| O=C(NCC1(O)COCCN(Cc2cccc(O)c2)C1)c1ccccn1 (stereo not drawn) | -47.38 |
| CN1CCN(Cn2nc(-c3cccs3)ccc2=O)CC1 | 17.93 |
| CC1c2ccc(F)cc2CCN1C(=O)c1[nH]c(=O)[nH]c(=O)c1N (stereo not drawn) | 102.4 |
| COc1ccc(CN(C)C(=O)CCC(=O)c2cccs2)c(OC)c1OC | 32.22 |
| Cc1c(CN2C[C@@H](O)[C@H](Oc3cccc(F)c3)C2)cnn1C | -27.75 |
| COc1ccc(CNC(C)c2ccc(Cl)cc2)c(OC)c1OC (stereo not drawn) | 4.187 |
| CC(C)CNC(=O)C[S+]([O-])Cc1csc(C2CCCCC2)n1 (stereo not drawn) | 18.38 |
| Cc1cc(N(C)Cc2ccsc2)n2nc(C)c(C)c2n1 | 80.58 |
| Cc1ccc(-c2nnc(CCC(=O)N3CCCC3c3ccc[nH]3)o2)cc1 (stereo not drawn) | 45.95 |

| Compound | Percent Effect [%] |
| --- | --- |
| Cn1nc2c(c1NC(=O)c1cccs1)CCC2 | 1.253 |
| Cc1ccc(-c2nnc(CN3CC(n4cc(C)cn4)C3)o2)cc1 | 82.45 |
| Cc1cc(O)cc(=O)n1CCCC(=O)Nc1n[nH]c2ccccc12 | 81.79 |
| COc1cccc2c3c(c(=O)[nH]c12)CCC(C)(C)O3 | 14.12 |
| CCCc1nnnn1CC(=O)NCc1cccc(C)c1 | 14.77 |
| O=C(O)C(F)(F)F.O=C1[C@H]2CN(c3ncccn3)C[C@H]2CN1CCN1CCCC1 | 1.191 |
| c1cc(C2CCN(c3cnccn3)CC2)ncn1 | 5.379 |
| Cc1ccc(CN(CCCn2ccnc2)Cc2ccccc2O)s1.O=C(O)CC(O)(CC(=O)O)C(=O)O | -13.23 |
| CN(CCn1nc2ccccn2c1=O)CC(=O)NC1CC1 | -0.7088 |
| CC1c2cc(F)ccc2CCN1C(=O)c1[nH]c(=O)[nH]c(=O)c1N (stereo not drawn) | 102.8 |
| Cc1ncc(CNC(=O)Cc2ccsc2)c(C2CCCN2C)n1 (stereo not drawn) | 11.73 |
| Cc1cc(O)cc(=O)n1CCCC(=O)Nc1n[nH]c2cccc(F)c12 | 103.9 |
| CCOCC(=O)Nc1nccn1Cc1ccccc1Cl | 48.83 |
| Cc1nn(C)cc1NC(=O)CC1CCN(CCc2ccccc2)CC1 | 6.464 |
| COc1cc(C)nc(N2CCN(C(=O)c3ccn(C)c(=O)c3)CC2)n1 | 29.4 |
| Cn1cc(-c2cnc(N3CCOCC3)nc2)cc1C(=O)O | 44.3 |
| Fc1ccccc1CC1CCN(Cc2ccccn2)CC1 | 29.36 |
| Cc1ccccc1CN(C)CC(O)COCc1ccccc1Cl (stereo not drawn) | -1.891 |
| COCCN(C)C(C(=O)O)c1ccc2ccccc2c1 (stereo not drawn) | -16.36 |
| Cn1cc(CN2CCCC23CCN(c2nc4ccccc4s2)CC3)cn1 | 13.88 |
| CN(C)C(=O)C1CCC2(CCN(C(=O)Nc3ccccc3)CC2)O1 (stereo not drawn) | 2.965 |
| COc1cccc(O[C@H]2CCN(c3nc(C)cc(C)n3)CC[C@@H]2O)c1 | 6.067 |
| O=C(O)C(F)(F)F.O=C(O)C(F)(F)F.O=C(c1cccnc1)N1CCC[C@]2(C[C@H](Oc3ncccc3F)CO2)C1 | -30.18 |
| Cc1cccc(CN(Cc2ccccn2)Cc2ncc(C(C)(C)C)o2)c1 | 69.04 |
| Cc1cccc(NC(=O)C2CCc3ccccc3N2)c1.Cl (stereo not drawn) | 44.23 |
| CC(O)CN1CC(C)(C)CN(C(=O)CCc2ccccc2)CC1=O (stereo not drawn) | 4.925 |

| Compound | Percent Effect [%] |
| --- | --- |
| CC(C)[C@H](N)C(=O)N1CCSc2ccccc2C1.Cl | 15.34 |
| CCc1c(C)nc2cc(C3CCN(Cc4ccc(F)cc4)C3)nn2c1O (stereo not drawn) | -30.4 |
| Cc1cnn(CC2CN(CCc3ccccn3)CCO2)c1 (stereo not drawn) | -8.826 |
| COCC(=O)NCc1ccc(-c2ncncc2C(=O)N(C)C)cc1 | 50.66 |
| CC(C)NC(=O)C(NC(=O)N1CCN(c2ccc(Cl)cc2)CC1)C(C)C (stereo not drawn) | 76.86 |
| CCOc1ccccc1CCNC(=O)NCC(O)c1ccsc1 (stereo not drawn) | 26.35 |
| COC(=O)C(NC(=O)COC1CCCCC1)c1ccccc1 (stereo not drawn) | 43.33 |
| c1cc(CNc2ncc(-c3cnccn3)c(C3CC3)n2)ccn1 | -5.136 |
| COc1ccc(N(C(=O)c2cnc(C)cn2)C(C)C)cc1F | -10.07 |
| CCn1nc(C)c(C(=O)NCc2csc(C3CC3)n2)c1C | 69.61 |
| CCCNC(=O)c1cncc(CC2CCCN(C)C2)c1 (stereo not drawn) | -32.48 |
| NC(=O)C(NC(=O)COC1CCCC1)c1ccccc1 (stereo not drawn) | 21.89 |
| CCOC1CC2(CCN(c3cnccn3)CC2)c2ccccc21 (stereo not drawn) | 32.32 |
| Fc1cccc2[nH]c(CN3CCn4c(nnc4C4CC4)C3)nc12 | -6.1 |
| COC1COC2(CCN(Cc3ccc4ccccc4n3)CC2)C1.O=C(O)C(F)(F)F.O=C(O)C(F)(F)F (stereo not drawn) | 14.78 |
| CC(C)c1noc(CCNC(=O)N2CCN(c3cccs3)CC2)n1 | 4.976 |
| Cc1[nH]ncc1CCCNC(=O)Nc1ccc(F)cc1 | -28.46 |
| Cc1ccc(NC(=O)CNc2ccccc2C(N)=O)c(C)c1 | -11.67 |
| O=C(NCC[S+]([O-])c1ccccc1)c1ccc2[nH]c(=O)[nH]c2c1 (stereo not drawn) | 15.24 |
| Cn1ccnc1CN1CCCN(C(=O)c2ccc3ccccc3c2)CC1 | 4.708 |
| Br.Cc1ccc(N(CC(=O)c2ccc(Br)cc2)C2=NCCCCC2)cc1 | 102.8 |
| O=C(CCc1cccc(F)c1F)N1CCCC(n2cncn2)C1 (stereo not drawn) | 5.232 |
| COc1ccc(Cl)cc1CCNC(=O)NCc1noc(C)n1 | 15.04 |
| Cc1ccc(S(=O)(=O)NCC(O)c2ccoc2)s1 (stereo not drawn) | 10.79 |
| COc1cccc(/C=C/CCN2CCN(S(C)(=O)=O)CC2)c1 | 79.58 |
